Only some compounds are listed: those with a hit (about 9.4% of all), similar ones and a draw of the others.
SARS PLP yeast: qHTS of Yeast-based Assay for SARS-CoV PLP; S. cerevisiae expressing SARS-CoV PLpro, growth rescue; Potency, µM (highest dose often 32.9 µM), actives largely listed as activators; actives 0.19% (n = 330,000); calls by dose curve; further: nearly all actives have a fitted effect of over 55% in size
AMA1 RON2 block: qHTS for Inhibitors of AMA1-RON; Towards Development of Antimalarial Drug Lead: Primary Screen | Plasmodium falciparum AMA1 (3D7) - RON2 peptide interaction | AlphaScreen AMA1-biotinylated RON2 peptide binding | Potency, µM (titrated, usually from 58.2 µM), most hits filed as inhibitors | actives 0.2% (n = 360,000) | AID 720542, 2013; further: nearly all actives have a fitted effect of over 45% in size
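AMA1 (3D7) with his tag at 25 nM final met compounds first, then biotinylated RON2 peptide at 25 nM; detection used donor plus acceptor beads, 10 µg/mL apiece, read by AlphaScreen after 30 min at room temperature.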
Pf growth 48h: Primary qHTS for delayed death inhibitors of the malarial parasite plastid, 48 hour incubation; P. falciparum luciferase growth in erythrocytes, 48 h; Potency, µM (doses to about 28.7 µM), usual class: inhibitors; actives 5.9% (n = 310,000); AID 504832, 2011
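Here the parasites carry a stable luciferase gene and grow inside erythrocytes in Albumax-based RPMI medium with compound for one erythrocytic cycle. Activity is scored as loss of luminescent signal.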
Pf growth 96h: Primary qHTS for delayed death inhibitors of the malarial parasite plastid, 96 hour incubation | AID 504834, 2011 | actives 6.9% (n = 320,000) | P. falciparum luciferase reporter growth, 96 h | Potency, µM (series often up to 28.7 µM), usual class: inhibitors
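Plates of compound plus infected erythrocytes (2% hematocrit, 0.05% parasitemia final) incubate 96 hours, 37 C, 5% CO2. Detection reagent added; reduced luminescence from the parasites' luciferase reporter flags inhibition.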
Large screens that a line does not name were inactive. Unless noted, the call rests on the fitted dose curve; in most records, active means well fitted curve in the direction sought with a large enough effect; inconclusive means small, poorly fitted or top-dose-only effect, or another doubt; inactive means no such curve, though single readings can be large; an effect the other way counts as inactive or inconclusive.

Cc1ccc(N(C)S(=O)(=O)c2cccc(C(=O)Nc3nc4ccccc4[nH]3)c2)cc1	Pf growth 48h 12µM, Pf growth 96h inconclusive
Cc1ccccc1OCc1nc2c3c(ncn2n1)-c1ccccc1CC31CCCC1	Pf growth 48h inconclusive, Pf growth 96h 5.2µM
CCOC(=O)CN1NC2(CCC(C(C)(C)C)CC2)NC1=S (stereo not given)	none
CN(CC(=O)Nc1c(Cl)cccc1Cl)C(=O)c1ccccc1Cc1ccccc1	Pf growth 48h 13µM, Pf growth 96h inconclusive
CCOC(=O)c1c(C)c(C)n(Cc2cccc(OC)c2OC)c1C	Pf growth 48h 12µM, Pf growth 96h 8.3µM
COc1ccc(CC(=O)N2CCN(C)CC2)cc1	none
O=C(/C=C/c1ccco1)N1CCN(c2ccccc2)CC1	none
O=[N+]([O-])c1ccc2c(c1)S(=O)c1ccccc1-2 (stereo not given)	Pf growth 48h 8.3µM, Pf growth 96h inconclusive
C[C@H](CO)NC(=O)c1[nH]cnc1C(=O)Nc1ccc(CNC(=O)OC(C)(C)C)cc1	none (no result: SARS PLP yeast, Pf growth 48h, Pf growth 96h)
COc1cccc(C(=O)NCCC2=CCCCC2)c1	none (no result: Pf growth 48h)
O=C(NCc1ccco1)c1cnn2c(C(F)(F)F)cc(-c3ccccc3)nc12	Pf growth 48h 13.1µM
COc1cc(C(=O)NCC(c2ccc(F)cc2)N2CCOCC2)ccc1OCc1ccccc1Cl (stereo not given)	Pf growth 48h 5.2µM, Pf growth 96h 9.3µM (no result: SARS PLP yeast)
CCN(C(=O)CN1C(=O)/C(=C/c2ccccc2)SC1=S)C1CCS(=O)(=O)C1 (stereo not given)	none
Cc1ccc[n+](CC(=O)/C=C2\N(C)c3ccccc3C2(C)C)c1	Pf growth 48h inconclusive, Pf growth 96h 0.37µM
CCc1nc2ccc(C(=O)N3CCN(c4ccc(Cl)cc4)CC3)cc2nc1CC	Pf growth 96h 5.2µM
CC(C)Oc1ccc(CNC(=O)c2ccc3c(c2)N(C)CCS3)cc1	AMA1 RON2 block inconclusive
CCn1ccc(C(=O)Nc2sc3c(c2C(=O)OC)CCC3)n1	Pf growth 48h inconclusive, Pf growth 96h 11.7µM
CCn1cc(Cl)c(C(=O)N2N=C(c3ccc4ccccc4c3)CC2c2ccccc2O)n1 (stereo not given)	AMA1 RON2 block inconclusive, Pf growth 48h 2.1µM, Pf growth 96h 1.5µM
COc1ccc(-c2nnc(SCC(=O)c3ccc[nH]3)n2-c2ccccc2)cc1	Pf growth 96h inconclusive
CN1CCN(c2nc(-c3cccnc3)nc3ccccc23)CC1	Pf growth 48h inconclusive
CC1=NN(C(=O)CSCc2ccccc2)C(O)(c2ccc(Cl)cc2)C1 (stereo not given)	Pf growth 96h 12µM
CCOc1ccc(NC(=O)COc2ccc(C(=O)NC(C)c3ccc(S(N)(=O)=O)cc3)cc2OC)cc1 (stereo not given)	Pf growth 48h 12µM, Pf growth 96h inconclusive (no result: SARS PLP yeast)
CC(=O)Nc1ccc(Sc2ccccc2C(=O)O)cc1	Pf growth 96h inconclusive
CCOc1ccc(C(=O)NCC(=O)NNC(=O)C2COc3ccccc3O2)cc1OCC (stereo not given)	none
CC(=O)Nc1ccc(S(=O)(=O)N2CCOCC2)cc1	Pf growth 96h 2.9µM
Cc1cc2n(n1)C(c1ccc3c(c1)OCO3)Nc1ccccc1-2 (stereo not given)	none
COC(=O)c1ccc(NC(=O)Nc2ccc(F)cc2)cc1	Pf growth 48h inconclusive, Pf growth 96h inconclusive
CCCCOc1ccc(NC2=NC3(CCCC3)N=C(N)N2)cc1	Pf growth 48h 1.2µM, Pf growth 96h inconclusive
COc1cc2c(cc1OC)C(c1cccc(Cl)c1Cl)CC(=O)N2 (stereo not given)	Pf growth 96h inconclusive
Cc1cccn2c(=O)nc(SCC(=O)N3N=C(c4cccs4)CC3c3ccc(F)cc3)nc12 (stereo not given)	Pf growth 48h 8.3µM, Pf growth 96h 3.7µM
CCC(C)C(=O)Nc1nc(C)c(-c2csc(Nc3ccccc3OC)n2)s1 (stereo not given)	Pf growth 48h 9.3µM, Pf growth 96h 12µM
COc1ccc(S(=O)(=O)N2CCC(C(=O)Nc3cccc(C(C)=O)c3)CC2)cc1	Pf growth 48h 12µM, Pf growth 96h inconclusive
Cc1ccccc1NC(=O)NCCc1nc2ccccc2[nH]1	none
O=C(CCn1cccn1)N1CCCC(N2CCN(c3cccc(C(F)(F)F)c3)CC2)C1 (stereo not given)	none
COCCNC(=O)c1ccc(CS(=O)(=O)c2ccc(Cl)cc2)o1	Pf growth 96h inconclusive
COc1ccccc1CNC(=O)c1cc(-c2ccccc2C)nn1CC1CC(c2cccnc2)=NO1 (stereo not given)	Pf growth 48h inconclusive, Pf growth 96h 4.7µM
CN(Cc1ccccc1)C(=C(Cl)Cl)/C(=C1/NCCN1Cc1ccc(Cl)nc1)[N+](=O)[O-]	Pf growth 96h 9.28µM (no result: Pf growth 48h)
COc1ccc(CNC(=O)[C@H](C)NC(=O)C2CCN(C(=O)[C@@H](N)Cc3ccccc3)CC2)cc1	none
CCOC(=O)c1sc(-c2ccc(F)cc2)cc1NC(=O)Nc1ccccc1OC	Pf growth 48h inconclusive, Pf growth 96h 8.3µM
O=C(NCC(c1ccc(F)cc1)N1CCOCC1)c1cc(F)c(F)c(F)c1F (stereo not given)	none
CCOc1ccccc1NC(=O)CNC(=O)c1nn(-c2ccc(OC)c(OC)c2)c(=O)c2ccccc12	Pf growth 48h 13µM, Pf growth 96h inconclusive
COC(=O)c1ccc2c(=O)n(CC3CCCO3)c(SCC(=O)Nc3ccccc3Cl)nc2c1 (stereo not given)	Pf growth 96h 10µM (no result: Pf growth 48h)
COc1cc([C@@H]2CC=C(C(=O)O)[C@H](c3ccc(F)cc3)N2S(=O)(=O)c2ccc(C)cc2)cc(OC)c1OC	Pf growth 48h 3.3µM, Pf growth 96h 1.9µM
Cc1cc(C(=O)CSc2nc3ccccc3c(=O)[nH]2)c(C)n1C	none
CC1(C(=O)O)CCC(C(=O)Nc2ccccc2O)C1(C)C (stereo not given)	Pf growth 96h 12µM (no result: Pf growth 48h)
CCCS(=O)(=O)c1c(S(=O)(=O)CCC)c2c(N)cccn2c1C(=O)c1ccc(OC)cc1	Pf growth 48h inconclusive
Cc1ccc2[nH]c(=O)c(CN(Cc3cccnc3)C(=S)NCCCN(C)C)cc2c1	Pf growth 48h 15µM
Cc1[nH]c2ccccc2c1/C=C/c1cc[n+](C)cc1	Pf growth 48h 0.415µM, Pf growth 96h 0.147µM
CN(C)S(=O)(=O)N1CCC(c2ccc(F)cc2)C(COc2ccc3c(c2)OCO3)C1 (stereo not given)	Pf growth 48h inconclusive
C=CCCC(=O)Nc1nc(C)c(-c2csc(Nc3cc(Cl)ccc3OC)n2)s1	Pf growth 48h inconclusive, Pf growth 96h inconclusive
CC(C)Oc1ccc(C(=O)/C(=C\c2cccs2)c2nc3ccccc3o2)cc1	AMA1 RON2 block inconclusive, Pf growth 48h inconclusive, Pf growth 96h inconclusive
CCCn1c(SC(C)C(=O)NCC2CCCO2)nc2cc(Cl)ccc2c1=O (stereo not given)	Pf growth 48h inconclusive (no result: SARS PLP yeast)
CC(=O)c1ccc(Oc2cc(-c3ccccc3)nc(-c3ccccc3)n2)cc1	Pf growth 48h inconclusive, Pf growth 96h inconclusive
O=c1[nH]c(SCc2ccc(Cl)cc2)nc2[nH]ncc12	Pf growth 48h inconclusive, Pf growth 96h inconclusive
O=c1c2cc(N3CCOCC3)ccc2[nH]c(=S)n1CCCN1CCCCCC1	Pf growth 48h inconclusive
CN(Cc1nc(Cc2ccccc2F)no1)[C@@H]1CS(=O)(=O)C[C@H]1O	Pf growth 96h 12µM
O=C1C(Cc2ccccc2)Nc2ncnc(N3CCc4ccccc4C3)c2N1Cc1ccc(Cl)cc1 (stereo not given)	Pf growth 48h 15µM, Pf growth 96h 6.6µM
[O-][n+]1c2ccccc2c2n1CCN=C2c1ccc(Cl)cc1	Pf growth 48h inconclusive
